Screening results deposited in PubChem by several laboratories.
NTR1 ag – activates human neurotensin receptor 1. NTR1-U2OS beta-arrestin-GFP spot imaging, agonist mode. activation, % at 20 µM. P30989. 0.17% of 330,000 active. AID 493036;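 active = activation at or above 40% of the spot to cytoplasm intensity ratio, with at least 20 cells analyzed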;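 note: 0% = DMSO without peptide and 100% = 100 nM NTR1 peptide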
AI-2 QS modul – modulates the Vibrio harveyi AI-2 quorum sensing system; 0.4% of 300,000 active; activity change, % at 7.5 µM; Vibrio harveyi JMH597 AI-2 luminescence/OD600 ratio, 9 h; active compounds read low; strain lacks LuxN and CqsS sensors; 0 = neutral-control median; in the data active = activity change below about -75%, passing the limit was not always enough;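 note: luminescence divided by OD600 gain over 9 h not by final OD600 alone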
GRIN3A LBD mod – NR3A (human) ligand-binding domain modulation. NR3A LBD differential scanning fluorimetry, Tm shift; 0% = protein alone, 100% = glycine-bound protein. Tm shift relative to glycine control, % at 25 µM. 2.5% of 340,000 active;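 active = melting temperature shift of at least 10% of the positive control shift, at one fixed dose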
H9c2 protect – modulators protecting cardiomyocytes from myocardial damage | AID 588492 | protection from H2O2 cell death, % at 20 µM | 0.63% of 360,000 active | H9c2 cardiomyocytes, H2O2 injury protection, ATPLite, 2 h;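 active = compounds giving at least 50% protection of heart cells from peroxide-induced death in the single-dose screen, raw or plate-pattern-corrected value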;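 note: 0% = DMSO wells with peroxide and 100% = DMSO wells without peroxide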
Mot1-301 SUMO – blocks SUMOylation pathway, rescuing yeast Mot1-301 growth. growth rescue, % at 18.8 µM. 1% of 320,000 active. S. cerevisiae Mot1-301 growth rescue, ATP luminescence, 38.5C; percent above DMSO median, 100 means doubled. AID 2716;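 active = every valid replicate shows activation above 250% relative to neutral control wells; inactive = the rest, any valid replicate at or below 250%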;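 note: OY570 slx delta 5 strain wells were the positive control but not used for scaling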
AHR activator – activates the human aryl hydrocarbon receptor. 2.5% of 320,000 active. AID 2796. AHR-responsive luciferase reporter cells, luminescence. activation, % at 5 µM. P35869; in the data active = activation above about 47%;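 note: 0% = vehicle wells and 100% = reference agonist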
Starred values were filed as active, the others as inactive; x = no result shown. Rows were chosen to be rich in hits. Some 6.2% of all compounds tested hit in one or more screens of this group.

SMILES | NTR1 ag | AI-2 QS modul | GRIN3A LBD mod | H9c2 protect | Mot1-301 SUMO | AHR activator
O=C(NCC(=O)N(Cc1ccccc1)C(C(=O)NC1CCCCC1)c1ccco1)c1ccco1 (stereo not drawn) | 0 | 13 | 1 | 97* | 39 | 3
COCCCn1c(SCC(=O)N2CCOCC2)nc2cc(Cl)ccc2c1=O | 2 | x | -3 | 2 | 10 | 0
O=C(c1ccc2oc(Cc3ccc(Cl)cc3)nc2c1)N1CCCCC1CCO (stereo not drawn) | 0 | -66 | 10* | -4 | -6 | -2
O=S1(=O)CCN(CCCCc2ccccc2)CC1 | x | x | x | 1 | x | x
COc1ccc2oc(=O)c(C(=O)N3CCN(C(=O)c4ccco4)CC3)cc2c1 | 0 | 21 | -1 | -6 | -9 | 3
O=C(c1cc(-c2ccc(O)cc2)on1)N1CCN(c2ccccc2)CC1 | 2 | 17 | 12* | -3 | 5 | 11
COc1ccc(/C=C/c2nc3cc(-c4ccccc4)ccc3o2)cc1O | 9 | 7 | 17* | 3 | -9 | 3
CNc1nc(N)c([N+](=O)[O-])c(Nc2cccc(Cl)c2)n1 | 4 | 19 | -4 | 0 | -27 | 58*
COc1cc2c(cc1OC)C(c1cc(Br)c(OC)c(OC)c1)CC(=O)N2 (stereo not drawn) | 3 | 3 | -2 | -6 | -1 | x
CCn1c2ccccc2c2cc(NS(=O)(=O)c3ccccc3C)ccc21 | 7 | 10 | 5 | -11 | -15 | 73*
Cc1ccc(S(=O)(=O)C=CS(=O)(=O)c2ccc(C)cc2)cc1 | x | x | x | -20 | x | x
Cc1ccc(S(=O)(=O)Nc2ccc(NC(=O)Nc3cccc(C(F)(F)F)c3)cc2)cc1 | 37 | 40 | 37* | -21 | 12 | 21
C#CCOCCOCCOCCNc1nc(N2CCN(C(=O)CCCCCCCCCCNC(=O)[C@@H](CCSC)n3cc(CCO)nn3)CC2)nc(N2CCN(C(=O)CCCCCCCCCCNC(=O)[C@H]([C@@H](C)CC)n3cc(CCCCCN)nn3)CC2)n1 | 23 | x | 17* | x | -23 | 0
O=C(CCN1C(=O)c2ccccc2C1=O)Nc1cccc(S(=O)(=O)N2CCCCC2)c1 | 2 | 3 | 1 | 7 | -22 | -6
O=C1NC2=C(CCc3ccccc32)C(c2ccc(Br)cc2)N1 (stereo not drawn) | 7 | x | 0 | 6 | 295 | 61*
O=C(O)COc1ccc(/C=C/c2nc(-c3ccccc3O)n[nH]2)cc1 | 0 | 9 | -8 | 9 | -12 | 6
COCCn1c(=NC(=O)C2COc3ccccc3O2)sc2cc(S(N)(=O)=O)ccc21 (stereo not drawn) | 5 | -7 | 17* | 13 | -3 | 1
O=C(CCc1nc2ccccc2c(=O)[nH]1)NCc1cccc(Cl)c1 | -1 | x | 0 | 37 | -24 | 5
COc1cc(C(=O)Nc2nc(-c3ccc(Cl)cc3)c(C)s2)ccc1OCC(=O)Nc1ccc(F)cc1 | 0 | 10 | 18* | -16 | -15 | 39
O=C(CN(Cc1ccc2c(c1)OCO2)C(=O)CNC(=O)c1ccco1)NC1CCCCC1 | 1 | 29 | 0 | 3 | 335* | -1
O=C(OCC(=O)N1CCN(C(=O)c2ccco2)CC1)c1cc(-c2ccc(Cl)c(Cl)c2Cl)nc2ccccc12 | 1 | 34 | -2 | 0 | -10 | -2
CC(C)N1C/C(=C/c2cccnc2)C(=O)/C(=C/c2cccnc2)C1 | x | x | -1 | -6 | x | x
COc1ccc(NC(C)=O)cc1NC(=O)c1ccc(Cl)cc1 | 0 | 16 | -4 | -4 | 4 | 29
Cc1noc(C)c1COc1ccccc1C(=O)NNC(=O)c1ccc(F)cc1 | 0 | x | 2 | -1 | -7 | 2
Nc1ccc(C(=O)N/N=C/c2sc(N3CCOCC3)nc2-c2ccccc2)cc1 | 0 | 21 | -1 | 7 | 5 | 28
SMILES | NTR1 ag | AI-2 QS modul | GRIN3A LBD mod | H9c2 protect | Mot1-301 SUMO | AHR activator
COc1ccc([C@H]2CC(=O)C=C(c3cc(OC)ccc3OC)C2)cc1 | 2 | x | 1 | -5 | -15 | 4
Cc1cc(C)cc(OCC(=O)NNC(=O)c2ccccn2)c1 | 5 | x | 1 | 78* | 206 | -2
CN(C(=O)c1cccc(S(=O)(=O)N2CCOCC2)c1)c1c(N)n(Cc2ccccc2)c(=O)[nH]c1=O | 1 | x | 0 | 2 | -7 | -1
Cc1cnc(NC(=O)c2sc(Nc3ccccc3)nc2N)o1 | -1 | 14 | 6 | -5 | -5 | 55*
C[C@H](CCC(=O)NCC(=O)O)[C@H]1CC[C@H]2C3[C@H](O)C[C@@H]4C[C@H](O)CC[C@]4(C)[C@H]3C[C@H](O)[C@]12C (stereo partly drawn) | -1 | -6 | 0 | -6 | -5 | -1
Cc1cccc(C(=O)O/N=C(\N)c2cccc([N+](=O)[O-])c2)c1 | 0 | 6 | 5 | -14 | 11 | 6
COc1ccc(Nc2nnc(SCC3CCCO3)s2)cc1 (stereo not drawn) | -1 | 22 | -6 | -2 | 3 | 46
CCOC(=O)C1=C(COC(=O)c2ccco2)NC(=O)NC1CC (stereo not drawn) | 1 | x | 0 | 1 | 5 | -2
CCN(C(=O)Cn1ccc(C(F)(F)F)n1)c1c(N)n(Cc2ccccc2)c(=O)[nH]c1=O | -1 | x | 2 | 7 | 1 | -1
COc1cc(N/C(N)=N/c2nc(C)cc(C)n2)c(OC)cc1Cl | 0 | 6 | 0 | -9 | 19 | 54*
Cc1nc(Nc2ccc3c(c2)OCO3)c2oc3ccccc3c2n1 | 2 | 28 | -17 | 17 | x | 65*
CCOC(=O)C1=C(COC(=O)Cc2ccccc2[N+](=O)[O-])NC(=O)NC1C (stereo not drawn) | x | x | x | 0 | x | x
O=[N+]([O-])/C=C/c1c(OCc2ccccc2)ccc2ccccc12 | 61* | 4 | x | -25 | -4 | 20
C/C(=N\Nc1cc(-c2ccccc2)nc(-c2ccc(Br)cc2)n1)c1cccc(N)c1 | 2 | -11 | 29* | 12 | -3 | 71*
CCS(=O)(=O)Nc1ccc(-c2nc3cccnc3s2)cc1 | -2 | 6 | -5 | -5 | -14 | 66*
